Screening data from PubChem.
NR5A2 inv ag: LRH-1 (NR5A2) inverse agonists, primary screen, cell-based, luminescence, HEK293T, StAR-luciferase reporter; Nuclear receptor subfamily 5 group A member 2 (Homo sapiens), O00482; LRH-1 transfected, 24 h; inhibition, % at 3.6 µM; 360,000 tested, 0.13% active; AID 602396, 2012;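 active = inhibition above the mean inhibition of all tested compounds plus 3 SD, cut at about 73% in these data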;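 note: 0% = DMSO wells and 100% = reporter-only cells lacking LRH-1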
Target sequence (O00482 whole entry, looked up): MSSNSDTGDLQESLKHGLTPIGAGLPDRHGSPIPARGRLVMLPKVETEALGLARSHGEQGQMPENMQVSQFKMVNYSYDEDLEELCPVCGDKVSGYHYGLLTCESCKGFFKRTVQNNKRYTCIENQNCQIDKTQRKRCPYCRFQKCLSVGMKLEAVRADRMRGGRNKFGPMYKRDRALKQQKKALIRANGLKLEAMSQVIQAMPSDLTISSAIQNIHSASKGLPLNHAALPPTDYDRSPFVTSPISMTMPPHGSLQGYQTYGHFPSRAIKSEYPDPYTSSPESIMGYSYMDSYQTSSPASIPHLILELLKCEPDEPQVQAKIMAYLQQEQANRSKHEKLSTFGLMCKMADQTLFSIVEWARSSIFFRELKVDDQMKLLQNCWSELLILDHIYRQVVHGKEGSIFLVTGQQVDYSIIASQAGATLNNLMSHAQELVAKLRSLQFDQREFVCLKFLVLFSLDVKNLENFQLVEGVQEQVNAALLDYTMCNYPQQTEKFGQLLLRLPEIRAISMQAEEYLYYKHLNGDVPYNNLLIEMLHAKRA
NCOA3 inh: SRC3 coactivator transcriptional activity inhibitors, primary screen, cell-based, luminescence; Nuclear receptor coactivator 3 (Homo sapiens), Q9Y6Q9; HEK293 GAL4-SRC3 luciferase reporter; inhibition, % at 3.6 µM; 360,000 tested, 0.17% active; AID 588352, 2011;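 active = inhibition above a per-campaign cutoff, the mean of all compounds plus 3 SD, cut at about 60% in these data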;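 note: 0% = DMSO-treated cells and 100% = gossypol-treated cells at 36 µM; higher means less SRC3-driven luciferase light from the GAL4 reporter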
SRC2 inh: inhibition of GAL4-SRC2 driven luciferase reporter, primary screen, SRC2 inhibitor project, cell-based, luminescence; inhibition, % at 9 µM; HEK293 GAL4-SRC2 luciferase reporter; 370,000 tested, 0.17% active; AID 651957, 2012;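 active = inhibition above the mean inhibition of all tested compounds plus 3 SD, set per campaign, cut at about 52% in these data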;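 note: 0% = DMSO treated cells and 100% = cells given Gossypol at 36 µM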
LGR2 antag: inhibitors of bursicon-induced LGR2 CRE-luciferase signal, primary screen, cell-based, HEK293, CRE-luciferase reporter, bursicon stimulation. Drosophila bursicon receptor LGR2 (rickets). bursicon-stimulated, 4 h. inhibition, % at 9.99 µM. 380,000 tested, 0.35% active;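 active = drop in luminescence signal, shown as inhibition above about 50% in the replicate tests, limit read from the data, passing the limit was not always enough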;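 note: agonist challenge used bursicon conditioned medium at about half maximal strength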
NCOA1 inh: SRC1 coactivator transcriptional activity inhibitors, primary screen, cell-based, luminescence. HEK293 GAL4-SRC1 luciferase reporter. Nuclear receptor coactivator 1 (Homo sapiens), Q15788. 360,000 tested, 0.12% active. inhibition, % at 3.6 µM. AID 588354, 2011;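 active = inhibition above the campaign mean plus 3 SD, with each screening campaign given its own cutoff, cut at about 60% in these data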;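 note: 0% = DMSO treated cells and 100% = gossypol at 36 µM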
* marks the source's active call; other numbers are inactive results. This is a sample that favours compounds with a hit; in the whole collection about 0.45% have one here.

How did CCOC(=O)[C@]12Cc3cc(C)ccc3[C@H]1N(CCC(=O)OC)C(=O)c1cc(OC)ccc12 do in these assays?
NR5A2 inv ag: -10; SRC2 inh: -10; LGR2 antag: 31

How did Cc1nccc2c1[nH]c1ccc(Br)cc12 do in these assays?
NR5A2 inv ag: -1; NCOA3 inh: 29; SRC2 inh: 15; LGR2 antag: 27; NCOA1 inh: 17

What do the screens show for `COC(=O)[C@@H]1[C@@H](CO)[C@@H]2Cn3c(ccc(-c4ccccc4)c3=O)[C@H]1N2CC1CC1`?
LGR2 antag: -9

How did CCOC(=O)[C@]12Cc3cc(OC)ccc3[C@H]1N(C1CCCCC1)C(=O)c1cc(OC)ccc12 do in these assays?
NR5A2 inv ag: 37; SRC2 inh: 23; LGR2 antag: 51*

Results for Oc1ccc(-[n+]2c(-c3ccccc3)cc(-c3ccccc3)cc2-c2ccccc2)cc1 ?
NR5A2 inv ag: 34; NCOA3 inh: -48; SRC2 inh: 37; LGR2 antag: 103*; NCOA1 inh: 17

How did CCC(C)C(NC(=O)CCCNC(=O)CCC(=O)OC1O[C@H]2OC3(C)CC[C@H]4[C@H](C)CCC(C1C)C24OO3)C(=O)O (some centres not stated) do in these assays?
NR5A2 inv ag: 90*; NCOA3 inh: 68*; SRC2 inh: -24; LGR2 antag: -1; NCOA1 inh: 47

How did C[C@@H]1CC[C@H]2[C@@H](C)C(=O)O[C@@H]3O[C@@]4(C)CC[C@@H]1[C@]32OO4 do in these assays?
NR5A2 inv ag: 23; NCOA3 inh: -2; SRC2 inh: 9; LGR2 antag: 4; NCOA1 inh: 6

What do the screens show for `CC1=CC2OC3CC4OC(=O)C=CC=CC(C(C)O)OCC(O)C(C)CC(=O)OCC2(CC1O)C4(C)C31CO1` (configuration not stated)?
NR5A2 inv ag: 99*; NCOA3 inh: 94*; SRC2 inh: 71*; LGR2 antag: 107*; NCOA1 inh: 95*

How did O=C(Cc1ccccn1)N1CCCCN2[C@H](CO)[C@H](c3ccc(C#Cc4ccccc4)cc3)[C@@H]2C1 do in these assays?
LGR2 antag: -3

How did O=c1[nH]c2ccccc2n1C1CCN(C(CCc2ccccc2)c2nnnn2-c2ccc3c(c2)OCCO3)CC1 (configuration not stated) do in these assays?
NR5A2 inv ag: 31; NCOA3 inh: 60; SRC2 inh: 21; LGR2 antag: 92*; NCOA1 inh: -17

Results for CCC(C)NC(=O)CCC(=O)OC1O[C@H]2OC3(C)CC[C@H]4[C@H](C)CCC(C1C)C24OO3 (some centres not stated) ?
NR5A2 inv ag: 91*; NCOA3 inh: 77*; SRC2 inh: 10; LGR2 antag: -34; NCOA1 inh: 62*

How did CC=Cc1ccc2n(c1=O)C[C@@H]1[C@@H](CO)[C@H](C(=O)OC)[C@H]2N1C(=O)CC (mixture of isomers) do in these assays?
LGR2 antag: 4

Results for CC(=O)OC(C)(C)/C=C/C(=O)[C@](C)(O)[C@H]1[C@H](O)C[C@@]2(C)[C@@H]3CC=C4[C@H](C[C@H](O)C(=O)C4(C)C)[C@]3(C)C(=O)C[C@]12C ?
NR5A2 inv ag: 49; NCOA3 inh: 50; NCOA1 inh: 16

How did CCCCn1nnnc1C(CCc1ccccc1)N1CCC(n2c(=O)[nH]c3ccccc32)CC1 (configuration not stated) do in these assays?
NR5A2 inv ag: -4; NCOA3 inh: 27; SRC2 inh: -4; LGR2 antag: 106*; NCOA1 inh: 33

How did COc1ccc2c(c1)[nH]c1c(C)nccc12 do in these assays?
NR5A2 inv ag: 38; NCOA3 inh: 73*; SRC2 inh: 48; LGR2 antag: 35; NCOA1 inh: 71*

How did CC(=O)OC(C)(C)/C=C/C(=O)C(C)(O)C1C(O)CC2(C)C3CC=C4C(CC(O)C(=O)C4(C)C)C3(C)C(=O)CC12C (configuration not stated) do in these assays?
NR5A2 inv ag: 47; NCOA3 inh: 16; SRC2 inh: 62*; LGR2 antag: 89*; NCOA1 inh: -3

Results for CC1=CC2OC3CC4OC(=O)C=CC=CC(=O)OCCC(C)C(O)C(=O)OCC2(CC1O)C4(C)C31CO1 (configuration not stated) ?
NR5A2 inv ag: 97*; NCOA3 inh: 93*; NCOA1 inh: 94*

Results for COc1ccc(-n2nnnc2C(CCc2ccccc2)N2CCC(n3c(=O)[nH]c4ccccc43)CC2)cc1 (configuration not stated) ?
NR5A2 inv ag: 41; NCOA3 inh: 53; SRC2 inh: -3; LGR2 antag: 101*; NCOA1 inh: 41

What do the screens show for `CC(=O)OC(C)(C)/C=C/C(=O)C(C)(O)C1[C@H](O)C[C@@]2(C)C3CC=C4C(CC[C@@H](O)C4(C)C)[C@]3(CO)C(=O)C[C@]12C` (some centres not stated)?
NR5A2 inv ag: 20; NCOA3 inh: 27; SRC2 inh: 43; LGR2 antag: 73*; NCOA1 inh: 5

What do the screens show for `COC(=O)C[C@H]1CC[C@H]2NC[C@H](O)COC[C@@H]2O1`?
LGR2 antag: -22

Results for CCOC(=O)[C@]12Cc3cc(C)ccc3[C@H]1N(C1CCCCC1)C(=O)c1cc(OC)ccc12 ?
NR5A2 inv ag: 94*; SRC2 inh: 19; LGR2 antag: 68*

How did COC(=O)[C@@H]1N[C@@H]2c3ccc(C4=CCCC4)c(=O)n3C[C@@H]2[C@H]1CO do in these assays?
LGR2 antag: -60

Results for CC=Cc1ccc2n(c1=O)C[C@@H]1[C@@H](CO)[C@H](C(=O)O)[C@H]2N1S(=O)(=O)c1ccccc1F (mixture of isomers) ?
LGR2 antag: -13

How did Cc1cccc(C)c1-n1nnnc1C(CCc1ccccc1)N1CCC(n2c(=O)[nH]c3ccccc32)CC1 (configuration not stated) do in these assays?
NR5A2 inv ag: -9; NCOA3 inh: 84*; SRC2 inh: -5; LGR2 antag: 11; NCOA1 inh: 32

How did COC(=O)[C@@H]1[C@@H](CO)[C@@H]2Cn3c(ccc(-c4ccncc4)c3=O)[C@H]1N2S(=O)(=O)c1ccccc1C do in these assays?
LGR2 antag: -12

How did CCn1nc(/C=C/c2ccccc2)nc2c(=O)n(C)c(=O)nc1-2 do in these assays?
NR5A2 inv ag: -50; NCOA3 inh: 57; SRC2 inh: 13; LGR2 antag: 104*; NCOA1 inh: -17

How did CCC(c1nnnn1-c1ccc(OC)cc1)N1CCC(n2c(=O)[nH]c3ccccc32)CC1 (configuration not stated) do in these assays?
NR5A2 inv ag: 10; NCOA3 inh: -44; SRC2 inh: -29; LGR2 antag: -1; NCOA1 inh: -21
